Screens deposited in PubChem by several laboratories.
Many of the other results were omitted from the sample, so hits are more common in it than they were.
ALR H2O2 inh = human ALR oxidase inhibition via reduced H2O2; inhibition, % (concentration not given with the values); purified ALR, DTT oxidation, H2O2 HRP-luminol luminescence; P55789; 290,000 tested, 3.8% active;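 active = mean replicate inhibition above about 79%, with every replicate also reaching it, limit read from the data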
Target sequence (P55789 whole entry, looked up): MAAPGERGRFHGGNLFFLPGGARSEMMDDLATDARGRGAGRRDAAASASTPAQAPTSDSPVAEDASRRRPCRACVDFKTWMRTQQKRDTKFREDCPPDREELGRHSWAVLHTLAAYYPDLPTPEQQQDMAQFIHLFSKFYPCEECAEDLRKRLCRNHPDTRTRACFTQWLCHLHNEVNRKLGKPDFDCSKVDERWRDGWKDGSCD
GC-A act = GC-A (human) enzyme activation | P16066 | HEK293 GC-A cells, cGMP TR-FRET, EC30 ANP; 0% at EC30 ANP, 100% saturating ANP | activation, % at 10 µM | 370,000 tested, 0.14% active | AID 1671463; in the data active = activation above about 40%
NPR2 activator = GC-B (human) receptor activation; P20594; HEK293-GC-B cells, CNP EC30, cGMP TR-FRET; 0% at EC30 CNP, 100% saturating CNP; activation, % at 10 µM; 370,000 tested, 0.11% active; AID 1920062;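 active = activation at 10 µM reaching about 35% in either raw or pattern-adjusted values, limit read from the data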
HDAC3 inhib = blocks human histone deacetylase 3; 320,000 tested, 0.15% active; inhibition, % at 8.3 µM; recombinant HDAC3, fluorogenic peptide/trypsin coupled, fluorescence; O15379; in the data active = inhibition above about 26%, passing the limit was not always enough
The depositor's hits bear a star.

CCN(CCCNC(=O)C1CCN(S(=O)(=O)CC)CC1)c1cccc(C)c1 was read as ALR H2O2 inh 99.1*, GC-A act -0.4, NPR2 activator -2.3 and HDAC3 inhib -0.7.
For CC1CCc2c(sc(NC(=O)c3ccccc3C(=O)O)c2C#N)C1 (stereo not given) the results were ALR H2O2 inh 96.8*, GC-A act 2.9, NPR2 activator 0.8 and HDAC3 inhib 7.8.
For CCC(=O)Nc1ccc(/C(C)=N/NC(=O)c2c(-c3ccccc3Cl)noc2C)cc1 the results were ALR H2O2 inh -0.4, GC-A act -5.8, NPR2 activator -0.6 and HDAC3 inhib 7.5.
Screening O=C1CCCC2=C1C(c1ccc(O)c(O)c1)c1c(ccc3ncccc13)N2 (stereo not given) returned ALR H2O2 inh 99.9*, GC-A act -0.3, NPR2 activator -4.2 and HDAC3 inhib 0.8.
Screening COc1cc(/C=C2\SC(=Nc3ccccc3OC)NC2=O)ccc1O returned ALR H2O2 inh 99.1*, GC-A act 0.1, NPR2 activator -9.6 and HDAC3 inhib -4.5.
O=C(CNC(=O)c1ccccc1F)NCCN1C(=O)S/C(=C\c2ccc3c(c2)OCO3)C1=O was read as GC-A act -2.5, NPR2 activator -1.8 and HDAC3 inhib 0.2.
Screening COC(=O)[C@]1(Sc2ccc(C)cc2)CC(=O)N[C@@H]1c1ccco1 returned GC-A act -8.8 and NPR2 activator -2.7.
For COc1cc(C=C2C(=O)c3ccccc3C2=O)ccc1O the results were ALR H2O2 inh 59.5, GC-A act -0.9, NPR2 activator -2.5 and HDAC3 inhib 3.1.
Screening CN(C)c1ccc(/C=N/NC(=O)CSc2ccccn2)cc1 returned ALR H2O2 inh 98.7*, GC-A act -1.1, NPR2 activator -1.9 and HDAC3 inhib 10.7.
Screening Cc1c(Cl)c(C(=O)N2CCCC2)nn1C returned ALR H2O2 inh -5.6, GC-A act 2.9, NPR2 activator 1.4 and HDAC3 inhib -9.3.
`CN1c2ccccc2C(C)(C)C12C=Cc1cc(O)ccc1O2` (stereo not given) gave ALR H2O2 inh 79.7*, GC-A act -5.8, NPR2 activator 2.1 and HDAC3 inhib 6.1.
For O=C(NN=Cc1ccccc1)C(Oc1ccccc1)c1ccccc1 (stereo not given) the results were GC-A act -2.4 and NPR2 activator 0.0.
For Cc1ccc2cc3cc(C(=O)NCCN4CCOCC4)oc3nc2c1 the results were ALR H2O2 inh 5.5, GC-A act 1.9, NPR2 activator 3.4 and HDAC3 inhib -37.6.
Cc1cc(Nc2cc(Cl)cc(Cl)c2)cc(=O)n1-c1cc(Cl)cc(Cl)c1 was read as GC-A act 21.2 and NPR2 activator 28.1*.
Screening Cc1ccc(-c2ccc(/C=C(\C#N)C(=O)Nc3cc(C)nn3-c3ccccc3)o2)cc1 returned ALR H2O2 inh -5.7 and HDAC3 inhib 0.8.
For CCN1CCN(c2cc(C)c3cc(NC(=O)CCC(=O)N4CCN(c5ccccc5)CC4)ccc3n2)CC1 the results were ALR H2O2 inh 91.4*, GC-A act 3.5, NPR2 activator -3.0 and HDAC3 inhib -6.7.
`O=C(CNC(=O)c1cccnc1)N/N=C/c1ccc(O)cc1O` gave ALR H2O2 inh 77.9*, GC-A act -4.3, NPR2 activator 1.2 and HDAC3 inhib 1.6.
CCc1c(O)nc(SCC(=O)Nc2ccc(C)cc2)n(C2CCCCC2)c1=O was read as ALR H2O2 inh 98.5*, GC-A act -2.5, NPR2 activator -2.0 and HDAC3 inhib 4.9.
For S=C(N/N=C/c1ccco1)NC1CC2CCC1C2 (stereo not given) the results were ALR H2O2 inh 97.9*, GC-A act 1.6, NPR2 activator -8.7 and HDAC3 inhib 5.9.
O=C(CSc1nc2[nH]ncc2c(=O)[nH]1)Nc1ccc(OC(F)(F)F)cc1 was read as ALR H2O2 inh 16.1, GC-A act 1.6, NPR2 activator -10.6 and HDAC3 inhib -2.1.
O=C(CSc1nc2ccccc2s1)NCc1cc([N+](=O)[O-])ccc1O was read as ALR H2O2 inh 98.9*, GC-A act 0.7, NPR2 activator 0.6 and HDAC3 inhib 1.8.
`CC(C)(C)[C@@H]1CCC(=O)N(CC[C@H](Sc2ccccc2)c2ccccc2)CC1` gave ALR H2O2 inh -11.3, GC-A act -1.2, NPR2 activator -1.3 and HDAC3 inhib 9.5.
Screening Nc1ccccc1SCc1cn2cccnc2n1 returned ALR H2O2 inh 97.7*, GC-A act -0.4, NPR2 activator -13.7 and HDAC3 inhib 5.0.
For COc1ccc(-c2cc(-c3n[nH]c(=S)n3-c3cc(OC)ccc3OC)[nH]n2)cc1 the results were ALR H2O2 inh 82.9*, GC-A act -7.9, NPR2 activator -11.5 and HDAC3 inhib 7.9.
For COc1ccc(-c2nc(NC(=O)Cn3cnnn3)sc2C)cc1 the results were GC-A act 2.1, NPR2 activator -0.6 and HDAC3 inhib 1.6.
Screening COc1cccc(-c2nc(CS(=O)(=O)CC(=O)NCCc3ccc(C)cc3)c(C)o2)c1 returned ALR H2O2 inh -32.3, GC-A act -0.2, NPR2 activator -1.6 and HDAC3 inhib 3.5.
`Cc1ccc(F)cc1NC(=O)c1c(-c2ccccc2)noc1C` gave ALR H2O2 inh -33.8, GC-A act -2.7, NPR2 activator -12.0 and HDAC3 inhib 3.0.
For Cc1ccc(SC2CC(=O)N(c3ccc4c(c3)OCCO4)C2=O)cc1 (stereo not given) the results were ALR H2O2 inh 97.8*, GC-A act -0.3, NPR2 activator 1.0 and HDAC3 inhib -0.6.
Screening O=C(Nc1ccc(S(=O)(=O)N2CCCCCC2)cc1)c1[nH]ncc1[N+](=O)[O-] returned ALR H2O2 inh 58.9, GC-A act 0.3, NPR2 activator -0.4 and HDAC3 inhib 3.4.
`COC(=O)[C@]1(Cc2ccccc2)N[C@H](CN(C)C(=O)Nc2ccc(Cl)cc2)[C@@H]2C(=O)N(Cc3ccccc3)C(=O)[C@@H]21` gave GC-A act -16.5, NPR2 activator -3.8 and HDAC3 inhib -3.5.
Screening Cc1ccc(C2c3[nH]c4ccccc4c3C[C@H]3C(=O)N(c4ccccc4C(=O)N4CCC[C@@H]4C(=O)O)C(=O)N23)cc1 (stereo not given in full) returned ALR H2O2 inh 98.2*, GC-A act -3.0, NPR2 activator 1.8 and HDAC3 inhib -3.8.
`O=C(NCc1cccs1)C1CCN(S(=O)(=O)c2cccc3cccnc23)CC1` gave ALR H2O2 inh 94.7*, GC-A act -2.3, NPR2 activator -6.0 and HDAC3 inhib -7.0.
For Cc1ccc(C)n1CCN1CCN(C(=O)CC#N)CC1 the results were ALR H2O2 inh -2.4, GC-A act 3.1, NPR2 activator 1.3 and HDAC3 inhib 5.2.
`CC(C)(C)C(=O)/C=C/Nc1ccccc1O` gave ALR H2O2 inh 98.9*, GC-A act -2.6, NPR2 activator -4.9 and HDAC3 inhib 5.8.
CCN(CCNC(=O)C1CCN(S(C)(=O)=O)CC1)c1ccccc1 was read as ALR H2O2 inh 98.8*, GC-A act -1.9, NPR2 activator -0.2 and HDAC3 inhib 3.3.
`FC(F)(F)c1ccc(-c2nc(=S)[nH][nH]2)cc1` gave ALR H2O2 inh 99.1*, GC-A act -2.0, NPR2 activator -4.8 and HDAC3 inhib 5.3.
For CN(C)/N=C/c1ccc(OC(=O)c2cccc([N+](=O)[O-])c2)cc1 the results were ALR H2O2 inh 98.2*, GC-A act -3.1, NPR2 activator -2.6 and HDAC3 inhib 0.0.
